High-throughput results: PubChem, ICCB-Longwood Screening Facility, Harvard Medical School
Sa growth inh: S. aureus growth inhibition | S. aureus RN4220 growth, OD600, 20 h, 42 °C; hits give low values | relative growth, % (no concentration beside the values) | 0.53% of 170,000 active | AID 720641;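 active = relative growth at most 50% at the other temperature and 20+ points below 30 °C, or under 10% at both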
Sa helicase inh: S. aureus DNA helicase inhibition; purified S. aureus helicase, fluorescence unwinding assay; inhibition, % (concentration not given with the values); 0.05% of 120,000 active; in the data active = inhibition above about 25%, passing the limit was not always enough
A number is an active result; . = inactive; / = no result shown. Only some compounds are listed: those with a hit (about 0.52% of all), similar ones and a draw of the others.

SMILES	Sa growth inh	Sa helicase inh
N#C/C(=C/c1ccc(Br)o1)c1ccc(C(=O)O)cc1	.	.
Cn1c2c(c(=O)n(C)c1=O)C(=O)CN2c1ccccc1	.	.
CC1=NN(c2nc3ccccc3s2)C(=O)C1CCC(C)C (centres undefined)	1.9	.
COc1cccc(NC(=O)Cn2sc3ccccc3c2=O)c1	-0.2	.
Fc1ccc(Nc2nc(-c3ccncc3)nc3ccccc23)cc1	.	.
COc1cccc2c1C(=O)c1c(O)c3c(c(O)c1C2=O)C[C@@](O)(C(=O)CO)C[C@@H]3O[C@H]1C[C@H](N)[C@@H](O)[C@H](C)O1	2.0	/
Cc1cc(C(C)(C)CC(C)(C)C)ccc1OCCOCC[N+](C)(C)Cc1ccccc1	0.9	/
O=C(N/C=C/n1cnc2cc(C(F)(F)F)ccc21)c1ccco1	.	.
CCc1oc2ccccc2c1C(=O)CCN1CCCCC1	41	.
CC[C@@H]1OC(=O)C[C@@H](O)[C@H](C)[C@@H](O[C@@H]2O[C@H](C)[C@@H](O)[C@H](N(C)C)[C@H]2O)[C@@H](CCN2C[C@H](C)C[C@H](C)C2)C[C@@H](C)C(=O)/C=C/C(C)=C\[C@@H]1CO[C@@H]1O[C@H](C)[C@@H](O)[C@@H](OC)[C@H]1OC	0.5	/
O=S(=O)(Nc1nc2ccccc2nc1NC1CCCC1)c1ccc(Cl)s1	.	.
O=C1NC(=O)/C(=C\C=C\c2ccccc2)S1	/	.
CC1N(C)c2cc(CN3C(=O)c4ccccc4C3=O)ccc2C1(C)C (centres undefined)	.	.
COc1cc2c(cc1OC)CN(C(=O)CCc1ccccc1)CC2	.	.
C=CCNC1CC(=O)N(c2ccccc2)C1=O (centres undefined)	.	.
CCc1cc(-c2[nH]ncc2-c2cnn(-c3ccccc3)c2)c(O)cc1O	9.5	.
O=c1[nH]sc2ccccc12	-1.8	.
c1ccc(Nc2ncnc3ccccc23)cc1	.	.
CCc1ccc(NC(=O)C2CCN(c3ncccn3)CC2)cc1	.	.
O=C1CCCCCN1Sc1c(-c2ccccc2)nc2sccn12	/	.
COC(=O)c1ccc(O)c(Sc2cc(C(=O)OC)ccc2O)c1	1.9	.
c1cncc(-c2nc(NCCSCc3ccco3)c3ccccc3n2)c1	5.9	.
CCC(=O)Nc1nnc(-c2ccco2)o1	.	.
CC(=O)Nc1ccc2c(c1)OCO2	.	.
COc1ccc(CCN2COc3c(cc(Cl)c4cccnc34)C2)cc1OC	/	.
SMILES	Sa growth inh	Sa helicase inh
CN(C)c1ccc(/C=C2\CCC(C3CCCC3)C2=O)cc1 (centres undefined)	.	.
O=C(CCc1ccccc1)Nc1nnc(-c2ccccc2)o1	/	.
COc1cccc2sc(=NC(=O)Cc3cccc4ccccc34)n(C)c12	.	.
Cc1nc2ccccc2c(=O)n1-c1ccc(C(=O)NC(C)c2ccccn2)cc1 (centres undefined)	.	.
O=c1c2ccccc2c2nc3c(=O)c4ccccc4c3nc12	.	.
COc1ccc(CCNC(=O)Cn2c(=O)c3sccc3n(CC(=O)N3CCCCC3C)c2=O)cc1OC (centres undefined)	.	.
CCC(=O)/C=C1/Sc2ccc(C)cc2N1CC	.	.
Cc1nnc(SCC2=C(C(=O)O)N3C(=O)[C@@H](NC(=O)Cn4cnnn4)[C@H]3SC2)s1	-0.6	/
Cn1cc(S(=O)(=O)N2CCc3ccccc32)cc1C(=O)NC1CCCCCCC1	.	.
C/C(=N/NC(=O)Cc1cccs1)c1ccc(C)cc1	.	.
Cn1nnnc1SCCC(=O)Nc1ccccc1	.	.
COc1ccc(-c2cn3c(n2)CCC3)cc1	.	.
N#C/C(=C/c1ccco1)c1ccc(Br)cc1	22	.
Cc1ccc(-c2[nH]c3ccccc3c2SCCN)cc1	/	.
CCCc1cc(=O)[nH]c(SCC(=O)NC(C)(C)C)n1	.	.
FC(F)(F)c1cc(-c2ccccc2)nc(N2CCCC2)n1	.	.
COc1cccc(CSc2nnc(Cc3cccs3)n2C2CCCCC2)c1	5.8	.
Cn1c(=O)c2c(ncn2CC(O)CN2CCN(c3ncccn3)CC2)n(C)c1=O (centres undefined)	.	.
CC(N)c1ccc(-c2ccccc2)cc1 (centres undefined)	.	.
N[C@@H](C(=O)N[C@@H]1C(=O)N2C(C(=O)O)=C(CSc3cn[nH]n3)CS[C@H]12)c1ccc(O)cc1 (tested in a mixture with another compound)	27	/
O=C(CSc1ccc(Cl)cc1)c1ccc[nH]1	.	.
COc1cccc(-n2c(=O)c3sccc3n(Cc3ccc(F)cc3Cl)c2=O)c1	.	.
NC(=S)N1CCCC1	.	.
O=C(c1ccc(NS(=O)(=O)c2ccc3[nH]c(=O)[nH]c3c2)cc1)N1CCN(c2ccc(F)cc2)CC1	.	.
CC(C)(C)OC(=O)N1CCN(c2ncnc3nc[nH]c23)CC1	.	.
SMILES	Sa growth inh	Sa helicase inh
S=C(NCCN1CCOCC1)c1ccc(Cl)cc1	.	.
O=C(Nc1ccc(-n2cnnn2)cc1)C1CC(=O)N(C2CCCC2)C1 (centres undefined)	.	.
Nc1cccnc1Nc1ccccc1	6.4	.
Cc1c(C#N)c(N)n(Cc2cc(C(F)(F)F)cc(C(F)(F)F)c2)c1C	-0.1	.
CC(=O)N=Nc1c2[nH]c3ccccc3nc-2c2ccccc12	7.6	.
O=C(Nc1ccncc1)c1ccc(Oc2cc(Cl)cc(Cl)c2)o1	4.9	/
COc1cccc(C=Nc2ccc3c(c2)ncn3C)c1OC	.	.
Cc1[nH]n2c(=O)cc(-c3ccc(Cl)cc3)nc2c1-c1ccccc1	-0.5	/
Cc1cc(C(=O)OCC(=O)N(C)C2CCCCC2)c(C)o1	.	.
CCN(C(=O)CSc1nnc(C)s1)c1ccccc1	.	.
CO[C@@H]1[C@@H](OC(N)=O)[C@@H](O)[C@H](Oc2ccc3c(O)c(NC(=O)c4ccc(O)c(CC=C(C)C)c4)c(=O)oc3c2C)OC1(C)C	-0.8	/
N#C/C(=C/c1ccccc1)c1cccc(C#N)c1	.	.
CC1CCc2cc(F)cc3c(=O)c(C(=O)O)cn1c23 (centres undefined)	.	/
Cc1[nH]c2ccc(C(=O)NCC3CCCO3)cc2c1C (centres undefined)	.	29
CCOC(=O)CSc1nc(-c2ccccc2)c(C#N)c(=O)[nH]1	.	.
C=CCSc1ncc2c(=S)[nH]c(=S)[nH]c2n1	0.0	/
COc1ccc(Nc2cc(C)c(C#N)c3nc4ccccc4n23)cc1	.	.
CCOC(=O)c1cn2c3c(c(F)c(F)cc3c1=O)OCC2C (centres undefined)	.	.
CCC[C@@H]1C[C@@H](C(=O)N[C@@H]([C@H]2O[C@H](SC)[C@H](O)[C@@H](O)[C@H]2O)[C@@H](C)O)N(C)C1	0.0	/
NNC(=O)C(Sc1n[nH]c(=O)[nH]c1=O)c1ccccc1 (centres undefined)	.	.
CCn1cc(C(=O)O)c(=O)c2cc(F)c(N3CCN(C(=S)NC(=O)c4c(-c5ccccc5)noc4C)CC3)cc21	2.0	.
CCOC(=O)CN1CCN(c2ccc(C(F)(F)F)cc2N)CC1	.	/
CC(=O)Nc1ccc(NC(=O)CNc2ccc(Br)cc2)cc1	.	.
O=C(NC(c1cccs1)c1ccc2cccnc2c1O)C1CCCCC1 (centres undefined)	.	.
